# From the supplement of paper PMC9694430
# Structures can show the parent of a compound that is named as a salt.
# Tested on: T1, LOC_OS04G41100-cb001
# T1 sequence (whole entry): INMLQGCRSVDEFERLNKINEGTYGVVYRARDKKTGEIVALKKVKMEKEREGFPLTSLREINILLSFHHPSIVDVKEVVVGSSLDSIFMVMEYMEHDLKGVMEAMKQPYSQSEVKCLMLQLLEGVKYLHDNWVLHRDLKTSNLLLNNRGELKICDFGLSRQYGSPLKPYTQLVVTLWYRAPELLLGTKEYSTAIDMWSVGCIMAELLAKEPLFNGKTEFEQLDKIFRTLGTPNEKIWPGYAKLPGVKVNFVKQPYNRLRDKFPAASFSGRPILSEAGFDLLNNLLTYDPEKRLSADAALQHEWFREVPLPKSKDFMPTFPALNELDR
# Assay: thermal shift delta Tm vs DMSO control; higher = stronger stabilization (binding)
# Settings: 12.5 µM; protein concentration 2 µM
# Outline: (§1)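 Purified, E. coli-expressed rice kinase domain constructs were tested by differential scanning fluorimetry in 96-well plates: 19.5 μl of 2 μM kinase in 100 mM potassium phosphate pH 7.5, 150 mM NaCl, 10% glycerol, 5 × SYPRO Orange, plus compound in DMSO. Fluorescence was read from 25°C to 95°C at 0.05°C/s. Melting temperatures came from Boltzmann fits, and the shift is the triplicate mean relative to protein with DMSO alone.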
row,SMILES,thermal shift delta Tm [°C]
1,CCN1CCN(Cc2ccc(Nc3ncc(F)c(-c4cc(F)c5nc(C)n(C(C)C)c5c4)n3)nc2)CC1,5.62
2,CN(C)C[C@@H]1CCn2cc(c3ccccc32)C2=C(C(=O)NC2=O)c2cn(c3ccccc23)CCO1,0.73
3,CN1CCN(Cc2ccc(NC(=O)Nc3ccc(Oc4ccnc(N)n4)cc3)cc2C(F)(F)F)CC1,6.72
4,O=C(NOCCO)c1ccc2cncn2c1Nc1ccc(I)cc1F,0.39
5,CCCCCCCCCCCCc1ccc(S(=O)(=O)Nc2nncs2)cc1,0.45

# Tested on: LOC_OS04G57630-cb004
# Assay: as above
# Settings: 12.5 µM; protein concentration 2 µM
# Outline: as §1
row,SMILES,thermal shift delta Tm [°C]
1,CC(C)(C)c1cnc(CSc2cnc(NC(=O)C3CCNCC3)s2)o1,-0.47
2,CN(C)C/C=C/C(=O)Nc1cc2c(Nc3ccc(F)c(Cl)c3)ncnc2cc1O[C@H]1CCOC1 [Afatinib (BIBW2992) Dimaleate],1.02
3,O=C1c2c(O)cc(O)cc2OC(c2ccc(O)c(O)c2)C1O (stereo not drawn) [Taxifolin (Dihydroquercetin)],0.11
4,CCN(CC)CCNC(=O)c1c(C)[nH]c(/C=C2\C(=O)Nc3ccc(F)cc32)c1C [Sunitinib Malate],4.24
5,COc1cc(Nc2ncc(F)c(Nc3ccc4c(n3)N(COP(=O)(O)O)C(=O)C(C)(C)O4)n2)cc(OC)c1OC [Fostamatinib (R788)],1.74
6,CC(C)(C)c1nc(-c2ccc(NC(=O)Nc3cccc(C(F)(F)F)c3)c3ccccc23)c2c(N)nccn12 [kira6],1.93
7,CNC(=O)c1cc(Oc2ccc(NC(=O)Nc3ccc(Cl)c(C(F)(F)F)c3)cc2)ccn1 [Sorafenib Tosylate],1.2
8,CC(=O)Nc1nc(C)c(-c2ccc(Cl)c(S(=O)(=O)NCCO)c2)s1,0.23
